Source: PubChem BioAssay
An excerpt weighted towards active compounds, which were near 19% of everything screened.
KB-3-1 cytotox = KB-3-1 parental cell cytotoxicity | 400,000 tested, 1.4% active | KB-3-1 viability, CellTiter-Glo ATP luminescence, 72 h | AID 1347075 | Potency, µM (titrated, usually from 46.1 µM), usual class: cytotoxic; also: nearly all actives have a fitted effect of over 60% in size
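Here the drug-naive KB-3-1 line serves as comparator for MDR sub-line selectivity; cells received compound titrations, 72 h at 37 °C, then CellTiter-Glo readout.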
HT1080 IDH1KD tx = toxicity to HT-1080 IDH1 knockdown cells (counter line) | HT-1080 IDH1 knockdown viability, ATP luminescence, 48 h | Potency, µM (top dose mostly 46.1 µM), for inactives: at the top dose activity, negative = toxicity, most hits filed as cytotoxic | 360,000 tested, 2% active | AID 686971;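 also: 0% = DMSO wells and -100% = cell-free medium wells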
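Cytotoxicity counter-line: IDH1KD HT-1080, 48 h, CellTiter-Glo. Curves classed by r2, magnitude and activity.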
DT40 TDP1 no CPT = qHTS for Inhibitors of human tyrosyl-DNA phosphodiesterase 1 (TDP1): qHTS in cells in absence of CPT. DT40 Tdp1-/- hTDP1 cells, no CPT, ATP luminescence, 48 h. Potency, µM (titrated, usually from 46.2 µM), for inactives: at the top dose activity change, negative = growth inhibition, usual class: inhibitors. 420,000 tested, 15% active; also: nearly all actives have a fitted effect of over 55% in size
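Compound effects on proliferation are scored in DT40 Tdp1-/-;hTDP1 cells in the absence of CPT. ATP levels (CellTiter-Glo luminescence) are recorded after a ≥48 hr, 37 °C incubation.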
KB-V1 cytotox = kills drug-selected multidrug resistant KB-V1 cells | AID 1347076 | Potency, µM (top dose mostly 46.1 µM), usual class: cytotoxic | KB-V1 MDR cells viability, CellTiter-Glo, 72 h | 400,000 tested, 3.4% active; also: nearly all actives have a fitted effect of over 60% in size
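In this primary screen, KB-V1 cells overexpressing P-gp are incubated with library compounds (lowest to highest concentration) for 72 h at 37 degrees C before a luminescent ATP viability read.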
DT40 TDP1 CPT = DT40-hTDP1 cell growth loss with CPT. Potency, µM (titrated, usually from 46.2 µM), for the others: top-dose activity change, negative = growth inhibition, most hits filed as inhibitors. chicken DT40 Tdp1-/-;hTDP1 cells + 20 nM CPT, ATP luminescence, 48 h. 420,000 tested, 12% active. AID 686979; also: nearly all actives have a fitted effect of over 55% in size
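Chicken DT40 Tdp1-/- cells complemented with human TDP1, 400 cells/well, exposed to compounds plus 20 nM camptothecin for at least 48 h at 37 C; viability read as ATP content by CellTiter-Glo luminescence.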
HT1080-NT tox = kills 2HG-producing HT-1080-NT fibrosarcoma cells; HT-1080-NT fibrosarcoma viability, CellTiter-Glo ATP luminescence, 48 h; Potency, µM (series often up to 46.1 µM), inactives show at the top dose activity, negative = less viability, hits mostly cytotoxic; 360,000 tested, 1.6% active;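 also: NT is the 2HG producing partner of a matched IDH1 knockdown line; 0% = DMSO-treated cells and -100% = media-only wells without cells; nearly all actives have a fitted effect of over 55% in size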
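Luminescent CellTiter-Glo readout after 48 hours of compound exposure at 37 degrees C defined viability of HT-1080-NT cells. Activity was normalized to DMSO wells and cell-free media wells; concentration-response curves were fitted and assigned curve classes.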
Numbers without * were called inactive; i = inactive; ? = inconclusive; · = not tested or not shown; ! = not active in a repeat; [ ] = another dose, or the depositor's remark. Calls follow the shape of the dose curve; as a rule, active = well fitted curve in the direction sought with a large enough effect; inconclusive = small, poorly fitted or top-dose-only effect, or another doubt; inactive = no such curve, though single readings can be large; an effect the other way counts as inactive or inconclusive. Unless noted, % is scaled to controls: 0 for no effect and ±100 for the full control effect; potency is read from the fitted curve at half-maximal effect.

SMILES	KB-3-1 cytotox	HT1080 IDH1KD tx	DT40 TDP1 no CPT	KB-V1 cytotox	DT40 TDP1 CPT	HT1080-NT tox
Cc1nn(-c2ccc(F)cc2)c2nc(N)c(C#N)c(-c3cccs3)c12	?	-11%	13µM*	?	23µM*	-21%
COc1ccccc1-c1cc(C(=O)Nc2cc(C)nn2-c2ccccc2)no1	5.2µM*	3.2µM*	26µM*	6.5µM*	18µM*	?
CCC1CSC(Nc2ccc(C(=O)/C=C/c3ccc(Br)cc3)cc2)=N1 (stereo unspecified)	i	18µM*	?	?	?	?
COc1cc(CNC(=O)c2cc(-c3cc(Cl)ccc3OC)n[nH]2)cc(OC)c1	i	-10%	?	?	?	-29%
Cc1ccc(CCNc2ncnc3onc(-c4ccc(Cl)cc4)c23)cc1	i	·	26µM*	i	?	·
Cc1onc(-c2c(F)cccc2Cl)c1C(=O)Oc1ccccc1	i	2%	13µM*	?	?	-5%
NNC(=S)Nc1ccccc1Cl	i	?	7.3µM*	i	?	?
CC(=O)Nc1cc(C(=O)Nc2ccc3c(c2)N(C)C(=O)c2ccccc2S3)ccc1C	4.1µM*	·	0.92µM*	?	1.6µM*	·
O=C1C=C(c2ccccc2)OC2(CCCC2)O1	i	1%	-7%	i	-19%	5%
Cc1cccc(Cn2c(Sc3nc(C)cs3)nc3c2c(=O)[nH]c(=O)n3C)c1	i	2%	18µM*	4.1µM*	?	-1%
C=CC[C@H](CC(=O)N[C@H](CO)Cc1ccccc1)C(=O)N[C@@H](COC(=O)[C@@H](CC=C)CC(=O)OC(C)(C)C)Cc1c[nH]c2ccccc12	?	?	?	i	?	-20%
CC(O)(COc1ccccc1)c1ccc2c(c1)CN(Cc1ccc3nsnc3c1)CCO2 (stereo unspecified)	·	·	-26%	·	-2%[9.04 µM]	·
Cc1ccc(C)c2[nH]c(=O)c(CN(Cc3ccco3)C(=O)Nc3ccccc3)cc12	i	-26%	?	i	?	-14%
Cc1ccc(OCCC(=O)NNC(=O)c2cc(C)oc2C)cc1	i	14%	-27%	i	-4%	8%
O=C(Nc1cccc(F)c1F)C1CCN(c2ncccn2)CC1	i	·	-23%	i	-19%	·
C(=C\c1ccccc1)/CN1CCN(C(c2cccc3ccccc23)c2nnnn2Cc2ccccc2)CC1 (stereo unspecified)	i	?	16µM*	?	16µM*	?
CCOc1ccc(-n2c(-c3ccc(OC)cc3)c[n+]3c2CCCCC3)cc1	2.1µM*	3.7µM*	0.029µM*	i	0.21µM*	?
COc1ccc(Cl)cc1S(=O)(=O)N1CCC(C(=O)NCc2ccccn2)CC1	i	-2%	?	i	4%	1%
CC/C=C/C(=O)N1CC2(CC(c3cccc(NC(=O)CC(c4ccccc4)c4ccccc4)c3)=NO2)C[C@@H]1C(N)=O (stereo partly specified)	i	-21%	16µM*	i	-86%	-29%
c1ccc(-c2cn3c(n2)-c2ccccc2C3)cc1	?	?	15µM*	10µM*	?	?
O=C1CC(c2ccco2)Sc2ccccc2N1 (stereo unspecified)	i	-3%	3%	i	-13%	-19%
Cc1ccc(N=C2NC(=O)/C(=C/c3cccn3C)S2)c(C)c1	i	-20%	6.5µM*	23µM*	?	-18%
Cn1ccnc1C1CCCCN1C(=O)CN1Cc2ccccc2OC(c2ccccc2F)C1 (stereo unspecified)	·	·	?	·	-11%[9.04 µM]	·
Nc1c(C(=O)Nc2ccc(Cl)c(C(=O)O)c2)sc2nc3c(cc12)CCCC3	·	4%	15%	·	-1%	0%
CCCN(CC(=O)Nc1ccccc1C)C(=O)CCCOc1ccc(Br)cc1	i	-11%	18µM*	i	?	-1%
SMILES	KB-3-1 cytotox	HT1080 IDH1KD tx	DT40 TDP1 no CPT	KB-V1 cytotox	DT40 TDP1 CPT	HT1080-NT tox
COc1ccc(OC)c(C2c3[nH]c4ccccc4c3C[C@H]3C(=O)N(C4CC4)CC(=O)N23)c1 (stereo partly specified)	i	-2%	-22%	i	-2%	-2%
CCOc1cc(/C=N\NC(=O)c2ccc(NC(=O)C(C)(C)C)cc2)ccc1OC(=O)c1ccc(C)cc1	i	7%	29µM*	i	?	11%
O=[N+]([O-])c1ccc(/C=N/NC(=S)Nc2ccccc2)o1	i	10%	23µM*	?	15µM*	10%
CC(C)N=C1NN=C(c2ccc(Cl)c(Cl)c2)CS1	?	-13%	?	i	?	-2%
CN(C[C@H](Cc1ccccc1)N(C[C@H](CC1CCCCC1)N(CCc1ccccc1)N=O)N=O)N=O	i	14%	?	i	26µM*	18%
CC1=C(C(=O)OCc2ccccc2)C(c2cccc(Cl)c2Cl)CC(=O)N1 (stereo unspecified)	i	·	-29%	i	?	·
Cc1cc2n(n1)CCC(=O)N2Cc1ccc(C(=O)Nc2ccc(Br)c(C)c2)cc1	?	·	?	i	-28%	·
C[C@@H]1CN([C@@H](C)CO)C(=O)CCCn2nncc2CO[C@@H]1CN(C)S(=O)(=O)c1ccc(C#N)cc1	i	4%	-1%	?	9%	16%
CCCN1C(=O)SC(CC(=O)Nc2ccc(Br)cc2)C1=O (stereo unspecified)	i	-10%	13µM*	i	?	-9%
Oc1ccccc1-c1nc(/C=C/c2ccccc2)nn1-c1ccccc1	i	3%	?	?	-27%	1%
CCN(C[C@H]1N[C@@](Cc2ccccc2)(C(=O)OC)[C@H]2C(=O)N(Cc3ccccc3)C(=O)[C@@H]12)S(=O)(=O)c1ccc(OC(F)(F)F)cc1	i	4%	?	?	?	12%
COc1ccc(Nc2ccc3cc(S(=O)(=O)N4CCCC4)ccc3n2)cc1OC	i	·	21µM*	i	18µM*	·
Cc1ccc2c(c1C)NC(=O)C21N2CCCC2C(C(=O)c2ccc3ccccc3c2)C12C(=O)Nc1ccccc12 (stereo unspecified)	?	-17%	12µM*	?	23µM*	0%
